BAZ2B block – qHTS Assay for Inhibitors of BAZ2B; Bromodomain adjacent to zinc finger domain protein 2B (Homo sapiens), Q9UIF8; AlphaScreen BAZ2B-H3K14Ac peptide displacement; Potency, µM (series often up to 114 µM), inactives show top-dose activity change, negative = inhibition, actives largely listed as inhibitors; actives 4.4% (n = 360,000); AID 504333, 2011; also: % is scaled to controls: 0 for no effect and ±100 for the full control effect; nearly all actives have a fitted effect of over 60% in size
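In this displacement format the biotinylated H3(5-23) peptide acetylated at Lys14 serves as ligand at 50 nM, with BAZ2B at 50 nM in PBS pH 7.4 containing 0.01% Tween-20. Donor and acceptor beads are 10 ug/mL final.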
JMJD2A Tudor – qHTS Assay for Inhibitors of JMJD2A-Tudor Domain | AID 504339, 2011 | actives 4.4% (n = 390,000) | AlphaScreen JMJD2A-Tudor / H3K4me3 peptide binding | Potency, µM (titrated, usually from 114 µM), inactives show at the top dose activity change, negative = inhibition, hits mostly inhibitors | Lysine-specific demethylase 4A (Homo sapiens), O75164; also: % is scaled to controls: 0 for no effect and ±100 for the full control effect; nearly all actives have a fitted effect of over 50% in size
HP1b binding inh – HTS for Inhibitors of HP1-beta Chromodomain Interactions with Methylated Histone Tails; Chromobox protein homolog 1 (Homo sapiens), P83916; AlphaScreen HP1-beta / biotin-H3K9me3 peptide binding; Potency, µM (top dose mostly 114 µM), without a hit: at the highest dose activity change, negative = inhibition, hits mostly inhibitors; actives 0.56% (n = 390,000); AID 540317, 2011; also: nearly all actives have a fitted effect of over 70% in size
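AlphaScreen: HP1-beta (50 nM) preformed 30 min with biotin-H3(1-18)K9me3 peptide (50 nM) in PBS pH 7.4, 0.01% Tween-20. Compound added for 30 min at RT, then streptavidin donor/nickel chelate acceptor beads (10 ug/mL) for 30 min.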
12-LOX inh – Primary qHTS assay for inhibitors of human arachidonate 12S-lipoxygenase (ALOX12): Round 2; AID 1671190, 2021; purified 12hLO, xylenol orange hydroperoxide absorbance; Potency, µM (top dose mostly 108 µM), for the others: top-dose activity change, negative = inhibition, hits mostly inhibitors; actives 1.1% (n = 580,000); Polyunsaturated fatty acid lipoxygenase ALOX12 (Homo sapiens), P18054; also: % is scaled to controls: 0 for no effect and ±100 for the full control effect
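Hydroperoxide product was detected by ferrous iron/xylenol orange as the 573 to 405 nm absorbance ratio. Arachidonic acid at 40 uM (final) was turned over for 30 min at room temperature by 150 nM human 12hLO, pH 7.0 Hepes buffer, after 15 min compound preincubation.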
G9a block – qHTS Assay for Inhibitors of Histone Lysine Methyltransferase G9a; Histone-lysine N-methyltransferase EHMT2 (Homo sapiens), Q96KQ7; G9a H3K9 monomethylation, AlphaScreen, 2 h; Potency, µM (titrated, usually from 102 µM), without a hit: top-dose activity, negative = inhibition, actives largely listed as inhibitors; actives 8.8% (n = 350,000); AID 504332, 2011; also: % is scaled to controls: 0 for no effect and ±100 for the full control effect; nearly all actives have a fitted effect of over 75% in size
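Step 1: enzyme (final 20 nM) with compound, 15 min RT. Step 2: substrate peptide 500 nM and SAM 20 uM, 2 h RT. Step 3: anti-H3K9me1 antibody and AlphaScreen beads, 10 min, then plate read.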
PLK1 PBD inh – qHTS for Inhibitors of PLK1-PDB (polo-like kinase 1 - polo-box domain): Primary Screen | Potency, µM, for the others: max response, negative = inhibition, hits mostly inhibitors | actives 2.8% (n = 360,000) | Serine/threonine-protein kinase PLK1 (Homo sapiens), P53350 | Plk1 PBD binding of FITC phosphopeptide, fluorescence polarization; also: series mostly up to about 57 µM; % is scaled to controls: 0 for no effect and ±100 for the full control effect; nearly all actives have a fitted effect of over 65% in size
* marks the source's active call; other numbers are inactive results; ? = inconclusive; . = not tested or not shown; [ ] = remark or other dose. Only some compounds are listed: those with a hit (about 9% of all), similar ones and a draw of the others. Calls follow the shape of the dose curve; as a rule, active = well fitted curve in the direction sought with a large enough effect; inconclusive = small, poorly fitted or top-dose-only effect, or another doubt; inactive = no such curve, though single readings can be large; an effect the other way counts as inactive or inconclusive. Potency is read from the fitted curve at half-maximal effect.

SMILES | BAZ2B block | JMJD2A Tudor | HP1b binding inh | 12-LOX inh | G9a block | PLK1 PBD inh
COc1ccc(OCC(=O)N2CCN(Cc3ccc4c(c3)OCO4)CC2)cc1 | -9% | -6% | 13% | -1% | 5% | -17%
N#CCCn1cc(C(=O)Nc2ccc(F)cc2)c(-c2ccc([N+](=O)[O-])cc2)n1 | -12% | -26% | ? | -7% | 4%[59 µM] | 19µM*
COc1cc(/C=C2/C(=O)NC(=O)N(c3ccccc3)C2=O)ccc1O | -1% | -11% | 34% | -28% | 35µM* | 8.4µM*
NC(=O)COc1c(F)cc(SCCNS(=O)(=O)c2ccccc2)cc1F | . | . | . | . | 4%[59 µM] | .
CC1CCC(N2CCN(C(=O)COc3ccccc3)CC2)CC1 (stereo unspecified) | 50µM* | 4µM* | -18% | ? | 11µM* | -6%
CC(=O)N1C[C@@H]2C[C@H](C1)c1ccc(NC(=O)Nc3cccc(C#N)c3)c(=O)n1C2 | . | . | . | 1%[176 µM] | . | .
Cn1nc(-c2cccs2)cc1[C@H]1CN2CC[C@H]1C[C@@H]2CNCc1ccccn1 | . | . | . | 71%[176 µM] | . | .
O=C1NC(=O)C2(Cc3c(nc4ccccn4c3=O)N3CCCCCC32)C(=O)N1Cc1ccccc1 (stereo unspecified) | 7% | -31% | 21% | ? | -9% | -11%
O=C1CC(=O)N(c2cccc(Br)c2)C(=O)N1 | -23% | ? | 5% | -26% | 56µM* | -25%
COc1ccc(CNC(=O)C2CCN(C(=O)c3cnn(-c4ccccc4)c3-n3cccc3)CC2)cc1 | 12% | -16% | 40% | -19% | 19%[59 µM] | .
COc1ccc(-n2c(O)c(/C=C/C=Nc3ccccc3)c(=O)[nH]c2=O)cc1 | -14% | -25% | 38% | ? | -3%[59 µM] | 83%
O=P(/C(=N/O)N1CCOCC1)(N1CCOCC1)N1CCOCC1 | -6% | -3% | 27% | ? | 14µM* | -3%
Cn1c(O)c(/C=C2\C=Nc3ccccc32)c(=O)n(C)c1=O | -18% | -5% | 16% | -18% | ? | -13%
Cn1cc(C(=O)N2CCOCC2)c2ccccc21 | -20% | -13% | 39% | -8% | 4% | 4%
COc1cccc(CN2CCN(C(=O)COc3ccc4ccccc4c3)CC2)c1 | -27% | -28% | 10% | 1% | ? | -12%
Cc1cc(O)c(CN2CC=C(c3ccccc3)CC2)cc1C(C)C | -5% | -5% | 31% | -10% | 23% | -14%
Cn1cc(C(=O)NC2CCCCCCC2)c2ccccc21 | . | . | . | -21% | . | .
O=C1NC(=O)N(c2ccccc2)C(=O)/C1=C/c1ccc(Sc2ccccc2)o1 | 50µM* | 56µM* | 0% | . | 10µM* | ?
CCC(CC)C(=O)NC[C@H]1C[C@@H]2CCN1C[C@@H]2c1cc(-c2ccco2)nc(C)n1 | . | . | . | 39%[176 µM] | . | .
CN(C)C(Cc1ccccc1)C(=O)c1cccs1 (stereo unspecified) | -29% | . | . | . | ? | .
CC[N+](C)(CC)CCOC(=O)C(O)(c1ccccc1)c1ccccc1 | . | . | . | . | -37%[12.7 µM] | .
CNc1cc(N2CCNCC2)ccc1[N+](=O)[O-] | -1% | -7% | 31% | -22% | . | -1%
O=C(Nc1ccccc1)NC1CC2CCC(C1)N2 (stereo unspecified) | 5% | 5% | 34% | -4% | 8%[12.7 µM] | -6%
Cc1ccc(-n2c(O)c(/C=N/NC(=O)c3ccncc3)c(=O)[nH]c2=O)cc1C | 50µM* | 56µM* | 51% | 9% | ? | -1%
Cc1cccc(N2C(=O)NC(=O)/C(=C\c3cnc(-c4ccccc4)nc3)C2=O)c1 | -3% | ? | 11% | ? | 7.1µM* | 6µM*
SMILES | BAZ2B block | JMJD2A Tudor | HP1b binding inh | 12-LOX inh | G9a block | PLK1 PBD inh
CCOC(=O)[C@]12Cc3ccccc3[C@H]1N(C)C(=O)c1cc(OC)ccc12 | . | . | . | -28% | . | 13µM*
Oc1ccc(C2=CCNCC2)cc1O | . | 10µM* | ? | -17% | . | .
Clc1cccc(CNCCc2ccc3c(c2)OCO3)c1 | 79µM* | 28µM* | ? | ? | 45µM* | -6%
COc1ccccc1N1CCN(Cc2cnc(-c3ccccc3)[nH]2)CC1 | -34% | -31% | -13% | 217% | -31% | -4%
N[C@@H](Cc1c[nH]c2ccccc12)c1nnc(SCc2ccc(Cl)cc2)o1 | . | ? | 23% | -22% | ? | -20%
FC(F)(F)c1ccccc1CNCCc1c[nH]c2ccccc12 | 45µM* | 18µM* | -13% | 0% | 22%[2.33 µM] | -5%
O=C1NC(=S)N(c2ccccc2)C(=O)C1C(c1ccncc1)C1C(=O)NC(=S)N(c2ccccc2)C1=O (stereo unspecified) | -28% | -25% | 29% | -16% | 45µM* | -5%
CN1CCN(S(=O)(=O)c2ccc(C3CCCCC3)cc2)CC1 | 7% | 89µM* | -8% | ? | 8.9µM* | 1%
Nc1c(C(=O)NCc2ccco2)c2nc3ccccc3nc2n1CCN1CCOCC1 | 8% | -10% | 59% | -15% | 50µM* | -8%
Cn1c(=O)oc2cc(S(=O)(=O)N3CCc4ccccc43)ccc21 | -39% | 1%[11.4 µM] | 80% | 0% | 34% | -16%
c1ccc(C(c2ccccc2)c2cccnc2)cc1 | . | 7% | 13%[57 µM] | 13% | . | 3%
Brc1ccc2[nH]cc(/C=N/N3CCCCC3)c2c1 | 45µM* | 50µM* | ? | ? | ? | -7%
COc1ccc(NC(=O)c2sc3nc4c(cc3c2N)N2CCC4CC2)cc1OC | -25% | -20% | 36% | -48% | -26%[59 µM] | .
O=C1NC(=O)N(CCc2ccc(F)cc2)C(=O)/C1=C/c1cccs1 | -33% | 56µM* | -4% | ? | 3.2µM* | 1.1µM*
CCc1nnc(NS(=O)(=O)c2ccc(N=Cc3c(O)n(-c4ccc(Cl)cc4)c(=O)[nH]c3=O)cc2)s1 | -14% | 35µM* | -3% | ? | ? | 27µM*
COC(=O)C1=Nc2ccccc2/C1=C\c1c(O)n(-c2ccc(Br)cc2)c(=O)[nH]c1=O | 56µM* | ? | -11% | 35µM* | 16µM* | 1.7µM*
CC[C@H]1CC2CN3CCc4c([nH]c5cc(OC)ccc45)[C@](C(=O)OC)(C2)[C@H]13 | . | 40µM* | -27% | . | . | -1%
CN1CCC2(CC1)NC(=O)c1ccccc1N2 | -2% | -8% | 55% | 42% | 9%[59 µM] | -10%

Screens as filed in PubChem.
